Prx2 Sm inh: Schistosoma Mansoni Peroxiredoxins (Prx2). actives 0.07% (n = 65,000). Schistosoma mansoni peroxiredoxin 2 (Prx2). S. mansoni Prx2 activity coupled to TGR/GSH (TGR is thioredoxin glutathione reductase), NADPH fluorescence loss, qHTS. Potency, µM
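Enzyme mix: 100 uM NADPH, 25 nM TGR, 700 uM GSH, 50 nM Prx2 in 100 mM phosphate pH 7.4, 10 mM EDTA, 0.01% Tween-20. 15 min RT with compound; NADPH/GSH added, H2O2 starts reaction; NADPH fluorescence read 8 min.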
AmpC inh det: Promiscuous and Specific Inhibitors of AmpC Beta-Lactamase (assay with detergent); actives 0.09% (n = 71,000); Potency, µM (series often up to 28.7 µM), inactives show top-dose activity change, negative = inhibition; P00811; purified AmpC, nitrocefin hydrolysis with detergent; active = well fitted curve in the direction sought with a large enough effect; inconclusive = small, poorly fitted or top-dose-only effect; note: % is set by controls: 0 for no effect and ±100 for the full control effect
Target sequence (P00811 whole entry, looked up): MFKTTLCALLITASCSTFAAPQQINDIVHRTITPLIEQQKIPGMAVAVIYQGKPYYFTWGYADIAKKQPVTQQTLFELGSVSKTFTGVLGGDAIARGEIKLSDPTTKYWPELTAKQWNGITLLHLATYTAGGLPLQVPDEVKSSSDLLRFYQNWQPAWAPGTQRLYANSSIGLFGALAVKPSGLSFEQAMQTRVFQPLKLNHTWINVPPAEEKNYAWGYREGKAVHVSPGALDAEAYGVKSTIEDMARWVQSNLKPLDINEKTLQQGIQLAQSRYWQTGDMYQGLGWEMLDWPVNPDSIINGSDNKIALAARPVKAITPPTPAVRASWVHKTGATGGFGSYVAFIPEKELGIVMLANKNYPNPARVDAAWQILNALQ
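E. coli AmpC (5.3 nM) in 20 mM phosphate pH 7.0 with 0.01% Triton X-100, preincubated 15 min RT with compound; nitrocefin (2 uL of 800 uM stock) hydrolysis followed by 480 nm absorbance every 20 s over 4 min.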
LT uptake inh: qHTS Assay for Anthrax Lethal Toxin Internalization | actives 0.67% (n = 70,000) | Potency, µM (series often up to 40 µM), for inactives: at the top dose activity change, negative = inhibition, most hits filed as inhibitors | Cells, anthrax lethal toxin internalization, FRET ratio (460/530); note: % is set by controls: 0 for no effect and ±100 for the full control effect; nearly all actives have a fitted effect of over 50% in size
AmpC nodet inh: Promiscuous and Specific Inhibitors of AmpC Beta-Lactamase (assay without detergent); P00811; AmpC nitrocefin hydrolysis, absorbance 480 nm, no detergent; Potency, µM (highest dose often 28.7 µM), without a hit: at the top dose activity change, negative = inhibition; actives 1.8% (n = 71,000); note: % of control where 0% means no effect
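AmpC in 20 mM phosphate buffer pH 7.0 was preincubated 15 min at room temperature with compounds. Nitrocefin (800 uM stock) was then added and hydrolysis followed at 480 nm every 20 s for 4 min.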
* = called active by the depositor; ? = inconclusive; / = not tested or not shown; [ ] = remark or other dose. The list is not random: actives were taken first. Their share in the collection is about 2.4%. Unless noted, calls come from the whole dose curve. Potency is the fitted concentration of half-maximal effect.

SMILES	Prx2 Sm inh	AmpC inh det	LT uptake inh	AmpC nodet inh
CN(C)Cc1ccccc1-c1nc(N(C)C)c2ccccc2n1	>57	8%	?	28%
COCc1cc(C)nc(N2CCN(c3ccccc3)CC2)c1C#N	>57	17%	10µM*	10%
CC[C@H]1CN2CCc3cc(OC)c(OC)cc3[C@H]2C[C@@H]1C[C@H]1NCCc2c1[nH]c1ccc(O)cc21	>57	-4%[5.75 µM]	?	13%[5.75 µM]
Cn1c(C[C@@H](O)c2nc3ccccc3n2C)nc2ccccc21	>57	-4%[5.75 µM]	-13%[8 µM]	4%[5.75 µM]
CCOC(=O)N1CCN(c2c(NCCN(C)Cc3ccccc3)c(=O)c2=O)CC1	>57	10%	-7%	4µM*[single pt active]
OC(CNCc1ccco1)Cn1c2ccccc2c2ccccc21 (stereo not drawn)	>57	-6%	-6%	40%
S=C1SCN(C2CCCCCCCCCCC2)CN1C1CCCCCCCCCCC1	>57	-4%[5.75 µM]	-8%[8 µM]	0%[5.75 µM]
ICCc1ccccc1	/	30%	23%	-10%
Cc1cc(C)cc(NS(=O)(=O)c2ccc3[nH]cc(C(=O)NCc4ccco4)c(=O)c3c2)c1	>57	-2%	?	13µM*[single pt active]
O=C(NCCO)c1ccc2[nH]c3c(c2c1)CCCC3	/	5%	-13%	2%
CN1CCN(c2ncc3ncc(=O)n(C[C@H]4CCCO4)c3n2)CC1	>57	17%	-5%	7%
Cc1nn2cc(-c3ccc(Cl)cc3)nc2s1	>57	15%	-7%	-8%
COc1cc2ccc(=O)oc2c(O)c1OCC=C(C)C	>57	-1%	?	-3%
Cc1ccc(-n2c(=O)c3sccc3n(CC(=O)NCc3ccco3)c2=O)cc1	>57	10%	8%	-20%
C[C@@]12CC[C@H](O)C[C@@H]1CC[C@H]1[C@H]2C[C@@H](O)[C@]2(C)[C@@H](C3=CC(=O)OC3)CC[C@@]12O	>11	7%	?	-10%
Cc1sc2nc3ccc(N4CCCC4)nn3c(=O)c2c1C	>57	18%	-14%	4µM*[single pt active]
CN1CCN(c2cc(-c3ccccc3Cl)ncn2)CC1	>57	5%	-2%	3%
CCN(CC)CCNC(=O)c1cc2c(-c3ccc(Cl)cc3)nn(C)c2s1	>57	5%	10µM*	4µM*[single pt active]
CN(C1CCCCC1)S(=O)(=O)c1ccc2c(c1)c(=O)c(C(=O)NCCN1CCCC1)cn2C	>57	10%	10µM*	91%
S=C([S-])NCCNC(=S)[S-].[Zn+2]	/	2%	?	-14%
Cc1ccc(C)c(S(=O)(=O)Nc2ccccc2C(=O)Nc2cc(C)on2)c1	>57	-4%	?	6.3µM*
C=C(C)CSc1nc(N)c(C#N)c(-c2ccc(C)cc2)c1C#N	>57	19%	?	6.3µM*
O=C(Nc1cccc(F)c1)N1CCCC2(CCN(C(=O)c3ccco3)CC2)C1	>57	-1%	19%	28%
COc1ccc(C(O)C(CN2CCOCC2)c2ccccc2)cc1F (stereo not drawn)	>57	5%	2%	4%
CC(=O)N1CCN(c2ccc(NCc3ccc(C)s3)cc2)CC1	>57	14%	-7%	4µM*[single pt active]
SMILES	Prx2 Sm inh	AmpC inh det	LT uptake inh	AmpC nodet inh
COc1ccc(C2CC(c3ccc(F)cc3)Nc3nc(N)nn32)cc1 (stereo not drawn)	>57	14%	?	4µM*[single pt active]
COc1ccc(N(C)C(=O)c2ccc3snnc3c2)cc1	>57	11%	-4%	4µM*[single pt active]
O=C(O)c1cc[c]([Hg][Cl])cc1	0.44*	-8%	?	-10%
COc1ccccc1Oc1ccc2c(c1)C(=O)N(c1ccc(O)cc1)C2=O	>57	-2%	0%	13µM*[single pt active]
CC(C)N(Cc1nc(-c2ccccc2)no1)C(=O)Cc1ccccc1	>57	11%	-21%	4µM*[single pt active]
CCc1ccc(-c2cn(-c3nc(C)cc(C)n3)c(=N)o2)cc1	>57	12%	13µM*	19%
C=CCN1CC[C@]23c4c5ccc(O)c4O[C@@H]2/C(=N/NC(=O)c2ccccc2)CC[C@@]3(O)[C@H]1C5	>57	-3%	?	0%
COc1ccc2cc3cc(C(=O)NCc4ccc5c(c4)OCO5)oc3nc2c1	>57	-2%	9%	3%
NC(=O)c1ccsc1NC(=O)c1nc(-c2ccccc2)n(-c2ccccc2)n1	?	-1%	10µM*	-24%
CC(C)(C)c1ccccc1OCC(=O)Nc1ncn[nH]1	>57	11%	?	-2%
Cc1cc(NC(=O)C2CC(c3ccc(F)cc3)=NO2)no1 (stereo not drawn)	>57	11%	-23%	4µM*[single pt active]
CCN(CC)c1ccc(NC(=O)CSc2nc3ccccc3c(=O)[nH]2)cc1	>57	-6%	1%	10µM*[single pt active]
CCOC(=O)c1cnc2c(C#N)c(C)nn2c1C	>57	-5%	-5%	-7%
CC(=O)N[C@H](c1ccccc1)[C@@]1(C)C[C@@H]1[C@@H](C)C(=O)Nc1ccc2ccccc2c1	>57	1%	?	90%
CSc1nc(-c2ccco2)nn1C(=O)c1ccc(C)cc1	>57	12%	?	4µM*[single pt active]
COc1ccc(NC(=O)N2CC[C@@]3(CCCN(C(=O)c4cccc(F)c4)C3)C2)cc1	>57	2%	-5%	28%
COc1ccccc1N(C(C)=O)C1SC(=O)N(c2ccccc2)C1=O (stereo not drawn)	>57	-2%	9%	13%
CCOC(=O)[C@]1(C(NC(=O)OC)c2ccccc2)CCCC1=O (stereo partly drawn)	/	/	-22%[8 µM]	/
COc1ccc(S(=O)(=O)Cc2ccc(C(=O)NC3CC3)o2)cc1	>57	4%	9%	0%
O=C(CC1Oc2ccccc2NC1=O)NC1CC1 (stereo not drawn)	>57	11%	0%	1%
CCn1cc(C(=O)NC2CCCCC2)c(=O)c2cc(S(=O)(=O)N(C)C)ccc21	>57	11%	-9%	4µM*[single pt active]
CC(C)C[C@@H](CC(=O)N[C@@H](CCC(=O)O)CC(=O)O)NC(=O)[C@@H]1CNCC[C@H]1NC(=O)C[C@@H](NC(=O)C[C@H](Cc1ccccc1)NC(=O)[C@@H]1CNCC[C@H]1N)C(C)C	>57	-4%	-7%	46%
Cc1ccc2c(CC(=O)Nc3sccc3C(N)=O)coc2c1	>57	-2%	-12%	13µM*[single pt active]
COc1ccccc1CN(Cc1cc2c(C)ccc(C)c2[nH]c1=O)Cc1nnnn1Cc1ccco1	>57	-3%	16µM*	58%
Cc1noc(C)c1S(=O)(=O)N1CCCC(C(=O)Nc2ccc(Cl)cn2)C1 (stereo not drawn)	>57	-4%	-2%	11%
Clc1cc(Cl)c(-c2cc(Cl)c(Cl)cc2Cl)cc1Cl	/	9%	3.2µM*	-5%
O=C(CCN1C(=O)C2C3C=CC(C3)C2C1=O)NCCc1ccccc1 (stereo not drawn)	>57	-4%	-10%	17%
CCOC(=O)N1CCN(c2c(NCCN3CCN(Cc4ccccc4)CC3)c(=O)c2=O)CC1	>57	12%	-10%	4µM*[single pt active]

Screening results deposited in PubChem BioAssay by National Center for Advancing Translational Sciences (NCATS).
